Where “and” joins values, the source holds several entries; their conditions need not be identical. Equal values may be shown once. Records with an inconclusive call do not appear. Some structures have more than one record in an assay (separate samples or runs), and their calls can disagree. Calls of active or inactive are those of the source. Unless noted, calls follow the shape of the dose curve; as a rule, active = well fitted curve in the direction sought with a large enough effect in the repeat runs; inconclusive = weak or mixed curves; inactive = no such curve, though single readings can be large; an effect the other way counts as inactive or inconclusive.
Assays:
[1] = qHTS assay to identify aromatase inhibitors - cell viability counter screen (AID 743084);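 also: cells stimulated with testosterone during compound exposure; nearly all actives have a fitted effect of over 55% in size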
[2] = target: Aryl hydrocarbon receptor (Homo sapiens) (UniProt P35869); experiment: qHTS assay to identify small molecule that activate the aryl hydrocarbon receptor (AhR) signaling pathway (AID 743085); also: nearly all actives have a fitted effect of over 15% in size; also: potency is read from the fitted curve at half-maximal effect;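 as to activation: HG2L7.5c1 human HepG2 liver cells with stably integrated DRE-driven firefly reporter; series mostly up to about 70 µM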
Sequence of Aryl hydrocarbon receptor (Homo sapiens) (P35869 whole entry, looked up): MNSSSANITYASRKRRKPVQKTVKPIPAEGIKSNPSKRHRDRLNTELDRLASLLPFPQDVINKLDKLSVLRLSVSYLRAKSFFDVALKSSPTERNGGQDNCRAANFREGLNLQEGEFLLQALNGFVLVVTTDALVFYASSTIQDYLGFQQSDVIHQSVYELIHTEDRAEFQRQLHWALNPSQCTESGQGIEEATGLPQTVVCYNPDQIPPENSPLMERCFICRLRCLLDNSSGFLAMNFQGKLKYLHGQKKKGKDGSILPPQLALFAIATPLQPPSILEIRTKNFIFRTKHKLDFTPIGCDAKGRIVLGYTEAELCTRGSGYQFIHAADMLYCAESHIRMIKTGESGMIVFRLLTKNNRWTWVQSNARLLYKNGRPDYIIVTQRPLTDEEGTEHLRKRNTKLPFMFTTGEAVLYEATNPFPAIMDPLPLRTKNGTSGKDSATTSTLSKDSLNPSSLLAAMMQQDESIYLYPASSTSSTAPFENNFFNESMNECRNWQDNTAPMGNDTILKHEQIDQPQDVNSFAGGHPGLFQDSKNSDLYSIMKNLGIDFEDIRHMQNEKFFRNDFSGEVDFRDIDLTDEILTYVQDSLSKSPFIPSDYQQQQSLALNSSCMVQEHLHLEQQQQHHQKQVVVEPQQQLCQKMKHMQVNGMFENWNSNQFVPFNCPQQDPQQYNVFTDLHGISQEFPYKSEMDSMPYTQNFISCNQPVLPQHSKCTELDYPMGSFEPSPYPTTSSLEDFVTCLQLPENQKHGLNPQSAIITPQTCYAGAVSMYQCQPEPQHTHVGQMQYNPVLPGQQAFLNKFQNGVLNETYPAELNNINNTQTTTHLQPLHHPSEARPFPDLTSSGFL
Outline: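 Measured in HG2L7.5c1 cells: CellTiter-Fluor signal (30 min incubation, 37C) for viability, then luciferase luminescence (30 min, room temperature). Compound contact time was 24 h at 37C, following a 5 h pre-incubation.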

[3] = qHTS assay to identify small molecule that activate the aryl hydrocarbon receptor (AhR) signaling pathway - cell viability counter screen (AID 743086);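 also: HepG2 liver cells carrying the AhR DRE luciferase reporter; series mostly up to about 70 µM; nearly all actives have a fitted effect of over 45% in size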
Outline: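 Cytotoxicity counter screen: CellTiter-Fluor signal (30 min, 37 C) in 4000 HepG2 cells/well carrying the DRE-luciferase reporter, following 24 h compound exposure at 37 C.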

[4] = target: Peroxisome proliferator-activated receptor gamma (Homo sapiens) (UniProt P37231); experiment: qHTS assay to identify small molecule agonists of the peroxisome proliferator-activated receptor gamma (PPARg) signaling pathway (AID 743094; active = well fitted activation curve with a large enough effect in the signal ratio in the repeat runs, not every such curve was filed as active; the % refers to the signal ratio)
Sequence of Peroxisome proliferator-activated receptor gamma (Homo sapiens) (P37231 whole entry, looked up): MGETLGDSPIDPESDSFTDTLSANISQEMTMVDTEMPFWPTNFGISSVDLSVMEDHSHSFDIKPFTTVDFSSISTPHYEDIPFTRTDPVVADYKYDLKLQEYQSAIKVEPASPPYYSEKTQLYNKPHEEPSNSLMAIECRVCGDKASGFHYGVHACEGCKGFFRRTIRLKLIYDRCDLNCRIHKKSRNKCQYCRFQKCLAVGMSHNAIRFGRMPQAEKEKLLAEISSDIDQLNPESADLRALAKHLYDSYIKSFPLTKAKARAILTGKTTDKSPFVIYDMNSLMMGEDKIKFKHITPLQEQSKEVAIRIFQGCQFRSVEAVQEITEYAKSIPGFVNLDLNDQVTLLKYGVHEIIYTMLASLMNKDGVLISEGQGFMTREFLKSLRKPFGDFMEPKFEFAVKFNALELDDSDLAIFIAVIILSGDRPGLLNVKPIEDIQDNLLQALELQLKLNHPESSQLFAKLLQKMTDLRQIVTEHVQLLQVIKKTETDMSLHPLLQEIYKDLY
Outline: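 Agonism was assessed in a beta-lactamase reporter system, HEK293H cells with a stably integrated UAS-bla construct under PPARg control; the 17 h treatment at 37C preceded a 1 h room-temperature FRET substrate read.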

[5] = target: Peroxisome proliferator-activated receptor gamma (Homo sapiens) (UniProt P37231); experiment: qHTS assay to identify small molecule antagonists of the peroxisome proliferator-activated receptor gamma (PPARg) signaling pathway (AID 743191; calls by dose curve; also: nearly all actives have a fitted effect of over 30% in size; also: potency is read from the fitted curve at half-maximal effect)
Outline: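 Beta-lactamase reporter under UAS control in HEK293H PPARg-bla cells; compound treatment 17 h at 37C. Read-out: fluorescence intensity after 1 h room-temperature incubation with LiveBLAzer B/G FRET substrate.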

[6] = qHTS assay to identify small molecule antagonists of the peroxisome proliferator-activated receptor gamma (PPARg) signaling pathway - cell viability counter screen (AID 743194); also: nearly all actives have a fitted effect of over 55% in size
Outline: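 Viability was measured as CellTiter-Glo luminescence in GeneBLAzer PPARg UAS-bla HEK293H cells. These cells had been exposed 17 h at 37 C to compounds together with rosiglitazone at 50 nM final, with the beta-lactamase readout taken in the same wells.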

[7] = qHTS assay for small molecule agonists of the antioxidant response element (ARE) signaling pathway (AID 743202; active = well fitted activation curve with a large enough effect in the signal ratio in the repeat runs, not every such curve was filed as active; the % refers to the signal ratio; also: potency is read from the fitted curve at half-maximal effect)
Outline: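 After 16 hours of compound treatment at 37 C, HepG2 cells with a stably integrated ARE-driven beta-lactamase reporter were loaded 2 hours at room temperature with LiveBLAzer B/G FRET substrate and fluorescence intensity measured.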

[8] = qHTS assay for small molecule agonists of the antioxidant response element (ARE) signaling pathway - cell viability counter screen (AID 743203; calls by dose curve; also: nearly all actives have a fitted effect of over 55% in size)
Outline: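 ATP content via CellTiter-Glo luminescence served as the viability measure. Cells: ARE-bla HepG2, 2,000 per well. Exposure: 16 hrs, 37C/5% CO2.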

[9] = qHTS assay for small molecule activators of the heat shock response signaling pathway - cell viability counter screen (AID 743209); also: nearly all actives have a fitted effect of over 50% in size
Outline: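 Compounds dissolved in DMSO were added to overnight-plated HSE-bla HeLa cells and left 5 h at 37 C. Cell viability was quantified by luminescence using CellTiter-Glo.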

[10] = qHTS assay to identify small molecule agonists of the peroxisome proliferator-activated receptor delta (PPARd) signaling pathway - cell viability counter screen (AID 743211); also: nearly all actives have a fitted effect of over 55% in size
Outline: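 Following 5 h plating at 37 C and 5% CO2, PPARd UAS-bla HEK293H cells took up test compounds for 17 h. Viability was quantified by luminescence 30 min after CellTiter-Glo addition at room temperature.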

[11] = target: Peroxisome proliferator-activated receptor delta (Homo sapiens) (UniProt Q03181); experiment: qHTS assay to identify small molecule agonists of the peroxisome proliferator-activated receptor delta (PPARd) signaling pathway (AID 743212; calls by dose curve)
Sequence of Peroxisome proliferator-activated receptor delta (Homo sapiens) (Q03181 whole entry, looked up): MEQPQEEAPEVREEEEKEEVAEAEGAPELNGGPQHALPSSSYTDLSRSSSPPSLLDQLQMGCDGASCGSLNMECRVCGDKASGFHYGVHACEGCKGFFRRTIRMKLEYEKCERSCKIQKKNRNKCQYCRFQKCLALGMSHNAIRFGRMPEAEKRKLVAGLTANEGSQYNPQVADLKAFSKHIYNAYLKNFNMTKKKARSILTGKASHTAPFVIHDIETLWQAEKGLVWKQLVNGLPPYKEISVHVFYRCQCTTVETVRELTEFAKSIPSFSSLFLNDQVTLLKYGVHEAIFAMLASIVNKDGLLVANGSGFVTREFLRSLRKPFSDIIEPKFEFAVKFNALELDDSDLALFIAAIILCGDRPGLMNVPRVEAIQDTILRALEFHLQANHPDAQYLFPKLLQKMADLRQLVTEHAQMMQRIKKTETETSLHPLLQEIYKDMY
Outline: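 Beta-lactamase reporter readout: a ratiometric FRET signal from the LiveBLAzer substrate after 2 h at room temperature. Compound exposure at 37 °C in PPARδ-bla HEK293H cells driven by an upstream activator sequence.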

[12] = qHTS assay to identify small molecule antagonists of the peroxisome proliferator-activated receptor delta (PPARd) signaling pathway - cell viability counter screen (AID 743213); also: nearly all actives have a fitted effect of over 50% in size
Outline: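 Luminescence from CellTiter-Glo, added after the bla read and incubated 30 min at room temperature, gives viability of HEK293H PPARd-bla cells exposed to compounds for 17 h at 37 C with 300 nM L165041.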

[13] = target: Peroxisome proliferator-activated receptor delta (Homo sapiens) (UniProt Q03181); experiment: qHTS assay to identify small molecule antagonists of the peroxisome proliferator-activated receptor delta (PPARd) signaling pathway (AID 743215; active = well fitted inhibition curve with a large enough effect in the signal ratio in the repeat runs, not every such curve was filed as active; the % refers to the signal ratio;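 also: cells stimulated with agonist L165041 at 300 nM final during compound exposure; series mostly up to about 62 µM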)
Outline: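 Here, a reporter line (HEK293H, beta-lactamase under a UAS) measures PPARd signaling. Compounds are tested against agonist L165041 at 300 nM final concentration over 17 h at 37 C, with fluorescence read after substrate.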

[14] = target: Bile acid receptor (Homo sapiens) (UniProt Q96RI1); experiment: qHTS assay to identify small molecule antagonists of the farnesoid-X-receptor (FXR) signaling pathway (AID 743217; active = well fitted inhibition curve with a large enough effect in the signal ratio in the repeat runs, not every such curve was filed as active; the % refers to the signal ratio; also: potency is read from the fitted curve at half-maximal effect)
Sequence of Bile acid receptor (Homo sapiens) (Q96RI1 whole entry, looked up): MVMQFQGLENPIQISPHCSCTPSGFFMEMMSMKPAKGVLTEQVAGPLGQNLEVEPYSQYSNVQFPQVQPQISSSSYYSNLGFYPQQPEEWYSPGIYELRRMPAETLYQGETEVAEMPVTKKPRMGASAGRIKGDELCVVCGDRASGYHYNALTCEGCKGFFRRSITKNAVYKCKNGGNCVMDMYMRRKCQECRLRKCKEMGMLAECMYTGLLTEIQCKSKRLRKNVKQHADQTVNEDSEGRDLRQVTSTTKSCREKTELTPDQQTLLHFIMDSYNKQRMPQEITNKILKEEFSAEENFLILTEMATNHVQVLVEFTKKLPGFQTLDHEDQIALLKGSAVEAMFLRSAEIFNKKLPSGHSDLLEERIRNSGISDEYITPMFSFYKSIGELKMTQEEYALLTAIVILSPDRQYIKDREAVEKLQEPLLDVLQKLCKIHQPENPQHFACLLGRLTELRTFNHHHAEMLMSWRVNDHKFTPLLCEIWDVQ
Outline: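 Test compounds are pin-transferred onto FXR-bla HEK 293T cells, then chenodeoxycholic acid is added at 50 uM final. After 16 h at 37 °C, LiveBLAzer B/G substrate is applied for 2 h at room temperature and fluorescence read.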

[15] = qHTS assay to identify small molecule agonists of the farnesoid-X-receptor (FXR) signaling pathway - cell viability counter screen (AID 743218); also: nearly all actives have a fitted effect of over 45% in size
Outline: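 Quantitative HTS counter screen measuring ATP-based viability via CellTiter-Glo luminescence in HEK 293T cells carrying a UAS-driven beta-lactamase reporter, after 16 h compound exposure at 37 C.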

[16] = target: Bile acid receptor (Homo sapiens) (UniProt Q96RI1); experiment: qHTS assay to identify small molecule agonists of the farnesoid-X-receptor (FXR) signaling pathway (AID 743220; active = well fitted activation curve with a large enough effect in the signal ratio in the repeat runs, not every such curve was filed as active; the % refers to the signal ratio)
Outline: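 FXR-UAS-bla HEK 293T cells carrying a UAS-driven beta-lactamase reporter were plated for 5 h at 37C/5% CO2, then exposed to DMSO-dissolved Tox21 10K compounds for 16 h at 37C. A LiveBLAzer B/G FRET substrate was loaded for 2 h at room temperature before fluorescence reading.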

[17] = qHTS assay to identify small molecule antagonists of the farnesoid-X-receptor (FXR) signaling pathway - cell viability counter screen (AID 743221; active = well fitted cell-killing curve with a large enough effect in the repeat runs, not every such curve was filed as active; also: nearly all actives have a fitted effect of over 50% in size)
Outline: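 Compound effects on cell number were measured as CellTiter-Glo luminescence in HEK 293T cells expressing FXR-UAS-bla, after 16 h at 37 C with 50 uM CDCA (final).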

[18] = target: Vitamin D3 receptor (Homo sapiens) (UniProt P11473); experiment: qHTS assay to identify small molecule agonists of the vitamin D receptor (VDR) signaling pathway (AID 743222; calls by dose curve)
Sequence of Vitamin D3 receptor (Homo sapiens) (P11473 whole entry, looked up): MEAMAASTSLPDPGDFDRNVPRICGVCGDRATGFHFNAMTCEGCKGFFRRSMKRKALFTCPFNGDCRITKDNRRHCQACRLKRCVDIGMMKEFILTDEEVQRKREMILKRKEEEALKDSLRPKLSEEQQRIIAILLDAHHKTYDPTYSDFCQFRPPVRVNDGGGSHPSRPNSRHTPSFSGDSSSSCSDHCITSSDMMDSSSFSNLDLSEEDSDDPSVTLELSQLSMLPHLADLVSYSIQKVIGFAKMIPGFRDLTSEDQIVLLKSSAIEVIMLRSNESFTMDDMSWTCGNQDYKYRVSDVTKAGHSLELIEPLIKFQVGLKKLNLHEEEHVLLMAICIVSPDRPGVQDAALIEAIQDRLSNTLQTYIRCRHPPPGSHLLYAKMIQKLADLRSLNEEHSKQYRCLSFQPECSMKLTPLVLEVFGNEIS
Outline: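 Tox21 cell reporter format: VDR-bla line, 16 h compound exposure in 5% CO2 at 37C, then fluorescence intensity after 2 h with LiveBLAzer B/G FRET substrate.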

[19] = target: Vitamin D3 receptor (Homo sapiens) (UniProt P11473); experiment: qHTS assay to identify small molecule antagonists of the vitamin D receptor (VDR) signaling pathway (AID 743223; active = well fitted inhibition curve with a large enough effect in the signal ratio in the repeat runs, not every such curve was filed as active; the % refers to the signal ratio)
Outline: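 Beta-lactamase activity in VDR-bla cells is measured by FRET substrate fluorescence (2 h, room temperature) after cells spend 16 h at 37C with test compound and 3 nM final 1alpha,25-dihydroxyvitamin D3.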

[20] = qHTS assay for small molecule activators of the heat shock response signaling pathway (AID 743210; active = well fitted activation curve with a large enough effect in the signal ratio in the repeat runs, with a control signal flat, not every such curve was filed as active; the % refers to the signal ratio; also: series mostly up to about 63 µM)
Outline: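 Compound exposure lasted 5 h at 37 C in HeLa cells carrying a heat-shock-element-driven beta-lactamase reporter. Read-out: fluorescence intensity after 2.5 h room-temperature loading with LiveBLAzer B/G FRET substrate.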

Measured: Potency

COc1cc(C=O)ccc1O
not listed: [20]
inactive: all other assays above

C=CC(=O)NC(C)(C)CS(=O)(=O)O
not listed: [14] | [16]
inactive: all other assays above

CCCCOC(=O)CCCCCCCCC(=O)OCCCC
not listed: [11] | [13] | [14] | [16]
inactive: all other assays above

O=C(O)CCCCC1CCSS1 (configuration not stated)
not listed: [7] | [14] | [16]
inactive: all other assays above

CCN(CC)CCOC(=O)c1ccc(N)cc1
not listed: [11] | [13] | [14] | [16]
inactive: all other assays above

CCCCOCCOCCOC(C)=O
not listed: [14] | [16]
inactive: all other assays above

O=c1c(-c2ccc(O)cc2)coc2cc(O)cc(O)c12
active: [5] 48.1 µM and 38.9 µM | [7] 6.74 µM and 10.6 µM | [14] 38.9 µM and 26.6 µM
inactive and 12.2 µM (active): [2]
not listed: [13]
inactive: all other assays above

COC(=O)C1CCC(C(=O)OC)CC1 (configuration not stated)
not listed: [7]
inactive: all other assays above
